# Assay results published in PubChem BioAssay.
# Calls of active or inactive are those of the source.
# What was measured:
# Albumin (Bos taurus) = Albumin (Bos taurus) (UniProt P02769); assay: bovine serum albumin binders on microarray, profiling panel, artefact control for SMM control protein annotation, biochemical, small-molecule microarray, Alexa647 label, 635/667 nm fluorescence (AID 1118); settings: BSA-A647 binding, fluorescence 635 nm, higher = more signal;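 note: score merges 667 nm emission intensity and signal-to-noise per printed compound spot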
# Chain of Albumin (Bos taurus) (P02769 whole entry, looked up): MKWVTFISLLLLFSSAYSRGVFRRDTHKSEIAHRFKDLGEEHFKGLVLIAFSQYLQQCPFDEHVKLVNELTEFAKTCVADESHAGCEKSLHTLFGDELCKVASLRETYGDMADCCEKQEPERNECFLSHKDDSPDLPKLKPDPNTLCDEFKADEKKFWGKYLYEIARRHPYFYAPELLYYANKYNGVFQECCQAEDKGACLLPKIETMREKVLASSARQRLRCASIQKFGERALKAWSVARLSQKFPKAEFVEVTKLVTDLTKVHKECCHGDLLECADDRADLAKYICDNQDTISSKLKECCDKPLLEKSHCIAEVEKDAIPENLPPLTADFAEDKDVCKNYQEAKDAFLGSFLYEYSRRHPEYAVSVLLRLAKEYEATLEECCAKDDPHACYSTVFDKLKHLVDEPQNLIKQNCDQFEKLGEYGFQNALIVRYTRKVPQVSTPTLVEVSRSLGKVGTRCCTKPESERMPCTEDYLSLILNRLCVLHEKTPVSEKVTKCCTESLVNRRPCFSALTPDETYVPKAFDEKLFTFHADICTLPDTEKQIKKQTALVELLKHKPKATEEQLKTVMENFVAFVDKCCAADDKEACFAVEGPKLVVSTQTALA
# [1] = small-molecule microarray binders of probe aXIP, primary screen, biochemical, NeuroSMM set, 635/667 nm fluorescence (AID 1119); settings: higher = more signal, called active from +8 up or from −8 down;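 note: probe is the protein aXip251-270 applied at 1 µg/mL to compound-printed slides; binding of probe to printed compounds measured as 667 nm fluorescence plus signal to noise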
# [2] = small-molecule binders of probe aNOTCH3, primary screen, biochemical, small-molecule microarray, 635/667 nm fluorescence (AID 1120); settings: higher = more signal;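 note: probe is a biotin-tagged antibody raised against NOTCH3 rather than NOTCH3 protein; score merges spot fluorescence near 667 nm with spot signal to noise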
# [3] = small-molecule binders of probe aNOTCH2, primary screen, biochemical, small-molecule microarray, 635/667 nm fluorescence (AID 1121); settings: higher = more signal;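 note: score merges feature fluorescence read at 667 nm with its signal to noise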
# [4] = biological target: Carbonic anhydrase 2 (Homo sapiens) (UniProt P00918); assay: CAII small-molecule binders, profiling panel, biochemical, small-molecule microarray, Alexa647-labelled CAII (AID 1122); settings: CAII-A647 binding fluorescence, higher = more signal
# [5] = COS7 lysate on small-molecule microarray, probe aHis, 635 nm (AID 1123); settings: COS7 cell lysate, fluorescence, higher = more signal;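 note: z-score combines 667nm fluorescence intensity with signal-to-noise per printed compound spot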
# [6] = compound binding in COS7 lysate, probe aLAP1, primary screen, cell lysate, small-molecule microarray (AID 1124); settings: probe aLAP1, fluorescence, higher = more signal;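 note: lysate comes from COS7 cells expressing LAP1 and is applied at 0.3 µg/mL; score merges spot fluorescence near 667 nm with signal-to-noise over triplicate slides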
# Sam68 (KHDRBS1) = assay: Sam68 small-molecule binders, primary screen, biochemical, small-molecule microarray, 635 nm fluorescence (AID 1125); settings: small-molecule microarray binding, higher = more signal;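 note: score merges 667 nm channel intensity with signal to noise over triplicate slides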
# [7] = system: Chordin-like protein 2 (CHRDL2); assay: CHRDL2 small-molecule binders, primary screen, biochemical, small-molecule microarray, 635 nm fluorescence (AID 1126); settings: small-molecule microarray binding, fluorescence 635 nm; higher = more signal;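 note: printed compound slides probed with Chrdl2 protein at 4 µg/mL for 1 h at 4 C; score merges 667 nm emission intensity with signal to noise over three replicate slides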
# [8] = biological target: Concanavalin-A (Canavalia ensiformis) (UniProt P02866); assay: ConA small-molecule binders, primary screen, artefact control for SMM control protein annotation, biochemical, small-molecule microarray, Alexa647 label, 635 nm (AID 1127); settings: ConA-A647 binding fluorescence, higher = more signal;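 note: z combines 667 nm emission intensity with signal-to-noise across three replicate slides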
# Chain of Concanavalin-A (Canavalia ensiformis) (P02866 whole entry, looked up): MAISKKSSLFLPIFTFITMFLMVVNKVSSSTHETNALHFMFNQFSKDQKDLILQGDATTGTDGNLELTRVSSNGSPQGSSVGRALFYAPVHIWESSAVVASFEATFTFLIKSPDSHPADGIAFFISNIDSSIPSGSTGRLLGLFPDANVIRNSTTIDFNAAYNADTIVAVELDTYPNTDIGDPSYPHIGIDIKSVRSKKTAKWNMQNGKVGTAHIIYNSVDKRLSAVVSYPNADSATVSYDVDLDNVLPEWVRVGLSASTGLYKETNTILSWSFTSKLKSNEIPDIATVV
# [9] = anti-His antibody binders, primary screen, artefact control for SMM control protein annotation, biochemical, small-molecule microarray, 635 nm fluorescence (AID 1128); settings: anti-His Alexa647 antibody binding, higher = more signal;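 note: score merges feature fluorescence with signal-to-noise for each printed compound spot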
# [10] = system: Human papillomavirus type 1a E7 protein (residues 1-88); assay: HPV1a E7 small-molecule binders, primary screen, biochemical, small-molecule microarray, residues 1-88, 635 nm (AID 1129); settings: small-molecule microarray binding, fluorescence 635 nm; higher = more signal
# [11] = biological target: Focal adhesion kinase 1 (Homo sapiens) (UniProt Q05397); assay: small-molecule microarray binders of FAK, primary screen, biochemical, 635/667 nm fluorescence, BSA, DTT (AID 1130); settings: PTK2 binding, 635 nm fluorescence, higher = more signal;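 note: composite of spot emission at 667 nm and signal to noise over triplicate slides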
# Chain of Focal adhesion kinase 1 (Homo sapiens) (Q05397 whole entry, looked up): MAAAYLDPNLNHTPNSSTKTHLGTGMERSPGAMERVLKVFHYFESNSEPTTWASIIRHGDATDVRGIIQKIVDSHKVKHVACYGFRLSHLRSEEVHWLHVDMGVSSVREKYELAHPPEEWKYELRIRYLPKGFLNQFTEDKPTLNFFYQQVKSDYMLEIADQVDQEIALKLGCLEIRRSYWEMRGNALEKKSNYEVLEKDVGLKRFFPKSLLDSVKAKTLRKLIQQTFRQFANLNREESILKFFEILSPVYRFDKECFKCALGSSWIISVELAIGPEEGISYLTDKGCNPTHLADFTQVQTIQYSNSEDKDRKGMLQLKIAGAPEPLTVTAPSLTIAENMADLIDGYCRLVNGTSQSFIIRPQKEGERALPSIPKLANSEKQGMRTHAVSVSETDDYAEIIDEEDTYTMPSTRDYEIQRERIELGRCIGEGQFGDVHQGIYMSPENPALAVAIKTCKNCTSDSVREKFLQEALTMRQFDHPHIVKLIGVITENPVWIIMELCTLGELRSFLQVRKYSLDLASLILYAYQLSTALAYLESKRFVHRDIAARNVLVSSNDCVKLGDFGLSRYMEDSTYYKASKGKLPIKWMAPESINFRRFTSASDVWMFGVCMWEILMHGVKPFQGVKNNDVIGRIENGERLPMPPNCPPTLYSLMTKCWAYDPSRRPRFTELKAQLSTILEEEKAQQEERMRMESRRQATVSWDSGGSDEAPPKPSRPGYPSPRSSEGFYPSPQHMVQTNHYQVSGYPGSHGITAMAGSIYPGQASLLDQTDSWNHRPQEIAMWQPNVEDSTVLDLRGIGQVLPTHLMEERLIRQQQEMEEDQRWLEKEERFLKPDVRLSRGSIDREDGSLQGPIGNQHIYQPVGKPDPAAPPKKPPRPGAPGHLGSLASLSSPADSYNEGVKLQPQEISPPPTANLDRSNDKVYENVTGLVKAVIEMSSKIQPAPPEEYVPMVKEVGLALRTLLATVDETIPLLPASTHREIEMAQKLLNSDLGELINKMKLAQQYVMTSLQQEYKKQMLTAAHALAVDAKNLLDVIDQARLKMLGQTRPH
# [12] = system: Fibrinogen (Alexa647-labelled); assay: fibrinogen binders on compound microarrays, profiling panel, artefact control for SMM control-protein annotation, biochemical, small-molecule microarray, 635/667 nm fluorescence (AID 1131); settings: fibrinogen-A647 binding fluorescence, higher = more signal;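 note: z-score merges 667 nm fluorescence with per-spot signal-to-noise over triplicate slides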
# [13] = biological target: Follistatin (Homo sapiens) (UniProt P19883); assay: follistatin binders on small-molecule microarrays, primary screen, biochemical, small-molecule microarray, 635/667 nm fluorescence (AID 1132); settings: FST binding, 635 nm fluorescence, higher = more signal
# Chain of Follistatin (Homo sapiens) (P19883 whole entry, looked up): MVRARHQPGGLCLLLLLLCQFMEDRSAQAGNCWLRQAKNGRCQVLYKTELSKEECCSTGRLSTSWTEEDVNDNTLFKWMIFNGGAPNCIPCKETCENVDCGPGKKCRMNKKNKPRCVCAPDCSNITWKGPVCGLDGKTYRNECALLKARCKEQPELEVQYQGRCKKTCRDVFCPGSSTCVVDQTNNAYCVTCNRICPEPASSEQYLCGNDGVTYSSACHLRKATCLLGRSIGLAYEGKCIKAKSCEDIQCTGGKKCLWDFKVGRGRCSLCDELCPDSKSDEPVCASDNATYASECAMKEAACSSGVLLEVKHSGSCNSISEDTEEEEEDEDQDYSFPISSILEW
# [14] = biological target: Fibroblast growth factor 2 (Homo sapiens) (UniProt P09038); assay: FGF2 binders on small-molecule microarrays, primary screen, biochemical, small-molecule microarray, 635/667 nm fluorescence (AID 1133); settings: small-molecule microarray binding, FGF2, fluorescence 635/667; higher = more signal
# Chain of Fibroblast growth factor 2 (Homo sapiens) (P09038 whole entry, looked up): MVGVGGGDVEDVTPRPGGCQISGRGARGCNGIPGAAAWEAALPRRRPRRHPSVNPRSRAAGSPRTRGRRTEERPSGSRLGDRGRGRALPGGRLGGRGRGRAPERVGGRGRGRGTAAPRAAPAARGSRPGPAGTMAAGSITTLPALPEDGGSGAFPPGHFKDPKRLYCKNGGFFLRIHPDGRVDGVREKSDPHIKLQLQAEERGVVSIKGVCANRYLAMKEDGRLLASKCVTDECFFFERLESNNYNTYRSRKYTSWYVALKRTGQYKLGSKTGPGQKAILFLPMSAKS
# [15] = mitochondrial membrane potential change in A549 cells, profiling panel, cell-based, JC-1 fluorescence, basal, 24 h, 100 nL (AID 1138); settings: higher = more signal;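 note: A549 lung adenocarcinoma cells under basal conditions with no added stimulus; test concentration not given here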
# Lefty1 = Lefty1 binders on small-molecule microarrays, primary screen, biochemical, small-molecule microarray, 635/667 nm fluorescence (AID 1139); settings: small-molecule microarray binding, fluorescence 635/667; higher = more signal
# [16] = system: wheat germ agglutinin (Triticum aestivum), Alexa647-labelled; assay: wheat germ agglutinin binders on compound microarrays, profiling panel, artefact control for SMM control-protein annotation, biochemical, small-molecule microarray, 635/667 nm fluorescence (AID 1140); settings: WGA-A647 binding, 635 nm fluorescence, higher = more signal;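 note: score merges 667 nm feature emission with signal to noise over triplicate slides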
# [17] = biological target: Luciferin 4-monooxygenase (Photinus pyralis) (UniProt P08659); assay: firefly luciferase enzyme inhibitors, primary screen, biochemical, luminescence, purified enzyme, 2006 set (AID 1141); settings: SteadyGlo luminescence, 30 min, higher = more signal, called active from +8 up or from −8 down;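 note: cell-free assay with purified firefly luciferase at 100 ng per well in PBS; test concentration not given here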
# Chain of Luciferin 4-monooxygenase (Photinus pyralis) (P08659 whole entry, looked up): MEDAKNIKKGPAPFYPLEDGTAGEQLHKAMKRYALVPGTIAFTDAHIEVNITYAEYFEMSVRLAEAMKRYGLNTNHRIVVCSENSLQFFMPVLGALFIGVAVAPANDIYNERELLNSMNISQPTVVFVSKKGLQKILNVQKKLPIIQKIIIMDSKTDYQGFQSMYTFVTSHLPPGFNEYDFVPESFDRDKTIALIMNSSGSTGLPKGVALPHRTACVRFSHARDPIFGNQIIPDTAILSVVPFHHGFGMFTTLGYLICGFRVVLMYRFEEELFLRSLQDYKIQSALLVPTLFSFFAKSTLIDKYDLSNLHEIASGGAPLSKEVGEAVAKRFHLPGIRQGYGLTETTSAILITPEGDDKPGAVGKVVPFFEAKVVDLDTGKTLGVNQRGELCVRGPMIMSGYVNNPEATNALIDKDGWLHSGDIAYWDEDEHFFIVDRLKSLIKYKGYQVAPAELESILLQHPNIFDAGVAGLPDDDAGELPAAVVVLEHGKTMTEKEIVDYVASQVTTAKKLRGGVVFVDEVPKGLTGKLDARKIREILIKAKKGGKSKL
SMILES,composite z-score (Albumin (Bos taurus)),composite Z-score [1],composite z-score [2],composite z-score [3],composite z-score [4],composite z-score [5],composite z-score [6],composite z-score (Sam68 (KHDRBS1)),composite z-score [7],composite z-score [8],composite z-score [9],composite z-score [10],composite z-score [11],composite z-score [12],composite z-score [13],composite z-score [14],z-score [15],composite z-score (Lefty1),composite z-score [16],z-score [17]
C[C@H]1COC(=O)[C@H](Cc2ccccc2)NC(=O)[C@@H](C)COC(=O)[C@H](Cc2ccccc2)NC1=O,0.732,0.0705 (inactive),-0.0377,-0.0967,0.447,0.612,0.275,1.27,0.845,0.892,1.46,1.12,0.327,0.194,0.593,0.635,1.04,1.03,0.523,-0.443 (inactive)
COc1ccc([Si](C)(C)[C@@H]2[C@@H](CC(=O)N(CCO)Cc3ccccc3)O[C@]3(C(=O)N(Cc4cccc(N5CCC5=O)c4)c4ccccc43)[C@H]2C)cc1,0.047,0.0923 (inactive),-0.0647,-0.0916,0.401,2.49,1.95,1.05,0.9,0.902,0.863,1.1,0.545,-0.0806,1.3,1.4,-0.282,1.49,0.163,0.352 (inactive)
CCOC(=O)C1=CC[C@@H](c2ccccc2)N(S(=O)(=O)c2ccc(C)cc2)[C@H]1C,0.972,0.102 (inactive),0.29,0.0832,0.671,2.49,0.689,1.29,0.416,1.05,1.18,1.24,0.147,1.02,0.92,0.952,3.66,0.778,0.457,0.347 (inactive)
Cc1ccc(S(=O)(=O)N2[C@@H](c3ccccc3)C(C(=O)O)=CC[C@H]2c2ccccc2)cc1,0.508,1.47 (inactive),-0.0647,-0.0771,0.837,2.33,0.498,0.702,-0.439,0.0991,-0.247,0.699,0.431,0.175,-0.12,-0.158,-1.38,0.0236,0.33,0.838 (inactive)
C[C@@H]1CC[C@H]2C(=O)N3[C@@H](CC[C@@H](C)[C@@H]3c3cccc(N4CCOCC4)c3)C(=O)N2[C@H]1c1cccc(N2CCOCC2)c1,0.0915,-0.354 (inactive),-0.344,-0.217,0.477,0.8,0.581,0.594,0.902,1.04,0.181,0.978,0.0379,0.815,1.16,1.16,1.05,1.47,0.964,-1.23 (inactive)
CCCNC(=O)[C@@]1(Sc2ccc(C)cc2)CC(=O)N(Cc2ccccc2Cl)[C@@H]1c1ccc(CO)cc1,0.694,0.165 (inactive),0.308,-0.0906,0.572,1.67,1.2,1.31,0.725,1.12,1.12,1.15,0.29,0.789,1.42,1.6,1.02,1.19,1.18,-0.0629 (inactive)
C=CC[C@@]1(C(=O)NCC(O)CO)N=C(c2ccc(OCCCO)cc2)O[C@@H]1c1ccccc1CN=[N+]=[N-] (stereo not given in full),0.988,0.536 (inactive),-0.105,-0.0759,0.809,2.98,0.411,1.04,-0.834,-0.304,1.55,0.756,0.77,0.198,0.415,-0.492,1.37,-0.548,0.569,-0.117 (inactive)
C#CCNC(/C=C/c1ccccc1)CO (stereo not given),-0.086,0.234 (inactive),-0.104,-0.115,-0.152,0.14,-0.0995,0.134,0.3,0.262,0.638,0.355,-0.0492,0.269,0.362,0.106,-1.07,0.394,-0.0687,0.835 (inactive)
COc1ccc([Si](C)(C)[C@H]2[C@H](CCO)O[C@@]3(C(=O)N(Cc4ccc(N5CCCCC5=O)cc4)c4ccccc43)[C@@H]2C)cc1,0.643,-0.247 (inactive),0.25,-0.0846,0.596,1.79,0.109,1.3,-0.0425,1.12,1.91,1.1,0.0098,0.903,1.3,0.753,1.33,1.36,1.14,-1.39 (inactive)
C[C@H]1NC(=O)[C@@H](C)NC(=O)[C@@]23C(=O)N[C@@H](Cc4ccccc4)C2[C@H](C)[C@@]2(C)O[C@H]2C3/C=C/C/C=C\CNC1=O (stereo not given in full),-0.631,0.0894 (inactive),-0.195,-0.126,0.502,-0.482,-0.599,-0.344,0.274,-0.888,-0.759,-1.84,-0.801,-0.388,0.117,0.0213,1.07,-0.0767,0.0969,-0.919 (inactive)
COC(=O)[C@@]1(Cc2ccccc2N=[N+]=[N-])N=C(c2ccc(OCCCO)cc2)O[C@H]1c1ccccc1CN=[N+]=[N-],-0.487,0.289 (inactive),-0.0699,0.0341,0.571,2.1,-0.113,1.22,0.0008,0.456,1.65,1.02,0.926,0.168,1.29,0.609,1.02,-0.213,0.727,-1.76 (inactive)
